For one molecule, outcome results are on record in PubChem BioAssay AID1117283 (Broad Institute, 2014).

SMILES strings stand for the structures. Entries with a potency or affinity are not part of this list. Calls of active or inactive are those of the source.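 The calls were made as follows: active = fluorescent signal decreased by at least 40%; inconclusive = no clear call, values can overlap the other calls; inactive = the rest, including activity opposite to the expected direction.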

The experiment in a line: fibronectin fibrillogenesis inhibitors in fibroblasts, dose response, AH1F cells, Alexa488-fibronectin fluorescence, cherry-pick, set 2 (AID 1117283).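 Also: AH1F fibroblasts given Alexa488-labelled fibronectin at 24 nM final.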

As to `C=C1C(=O)O[C@@H]2C[C@@H](C)[C@@H]3C=CC(=O)[C@@]3(C)[C@@H](O)[C@H]12`, the molecule was classed as inactive.
